Screens deposited in PubChem BioAssay by National Center for Advancing Translational Sciences (NCATS).
ERK AVP block = inhibitors of vasopressin-stimulated ERK signaling pathway. AID 995. HEK293-V1b, vasopressin-stimulated pERK AlphaScreen. 0.99% of 72,000 active. Potency, µM (highest dose often 57.5 µM), most hits filed as inhibitors; note: nearly all actives have a fitted effect of over 55% in size
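V1b-HEK293 cells; cpd 30 min 37C; 25 nM vasopressin 5 min; lyse 10 min; AlphaScreen beads 5 hr RT. Normalized to DMSO basal and 25 nM vasopressin; AC50 by Hill fit.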
GFP derepression = epigenetic GFP locus derepression in mouse cells; AID 597; Potency, µM (top dose mostly 46.1 µM); mouse C127i GFP locus derepression, cytometry, 30 h; 0.09% of 68,000 active
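Derepression screen: silenced CMV-GFP reporter in murine C127i cells, 30 h compound incubation at 37 C, washed cells imaged by laser-scanning cytometer to enumerate GFP-expressing objects of 20 to 120 um.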
IkB signaling = inhibitors of IkB signaling in ABC-DLBCL cells. 0.04% of 110,000 active. Potency, µM (doses to about 57.1 µM). ABC-DLBCL IkBa-CBG/CBR dual luciferase ratio, 4 h; response scale: scaled: untreated 0%, proteasome inhibitor 100%; active = well fitted curve in the direction sought with a large enough effect in the signal ratio, not every such curve was filed as active; inconclusive = small, poorly fitted or top-dose-only effect, or a change in a side signal; the % refers to the signal ratio;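 note: the direction sought is a rising ratio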
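Curves were fitted separately to fusion (green), unfused (red) and ratio luminescence, then classed by r2, magnitude and activity. Cells: OCI-Ly3, 4 h compound plus doxycycline at 37C; 10 uM MG-132 defined full response.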
CRE Fsk mod = alters forskolin-stimulated CRE reporter signaling in CHO cells | Potency, µM (series often up to 38.2 µM), actives largely listed as activators | CHO CRE-bla reporter (cAMP response element driving beta-lactamase), forskolin EC10, beta-lactamase ratio | 2.5% of 71,000 active | AID 662; active = well fitted activation curve with a large enough effect in the signal ratio, with a control signal flat, not every such curve was filed as active; inconclusive = small, poorly fitted or top-dose-only effect, or effect the other way, or a change in a side signal; the % refers to the signal ratio
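Beta-lactamase reporter under a cAMP responsive element in CHO cells; compounds tested in titration series against EC10 NKH 477, 3 h at 37 °C. Read-out: CCF4 FRET ratio 460nm/530nm (excitation 405nm) giving %Activity, fitted to AC50.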
HBB splicing = modulators of hemoglobin beta chain splicing; Potency, µM (titrated, usually from 46.1 µM), most hits filed as activators; HBB splicing reporter cell assay, activation; EGFP reporter with mutant IVS2-654 intron; response scale: normalised to 500 nM splice-correcting PNA; 0.06% of 65,000 active
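Compounds were applied for 2 days to HeLa EGFP-654 cells, 500/well in Optimem with 2% FCS. The reporter's EGFP is disrupted by mis-splicing of beta-globin intron IVS2-654. Readout: summed well GFP fluorescence from 488 nm laser scanning; reference was 500 nM antisense […] 654 PNA.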
CHO tox 24h = reduces CRE-bla CHO cell viability after 24 hours; shares compounds with CRE Fsk mod; CRE-bla CHO viability, ATP luminescence, 24 h; activity, negative = viability loss, % at 46.1 µM; 120 tested, under 10 active
CHO via 40h = reduces CRE-bla CHO cell viability after 40 hours; 120 tested, under 10 active; AID 906; Potency, µM, usual class: inhibitors; CRE-bla CHO viability, ATP luminescence, 40 h; shares compounds with CRE Fsk mod
CRE-luc potent = boosts CRE luciferase signal in HEK293 cells | shares compounds with CRE Fsk mod | HEK293 CRE-luc2P, NKH477 EC10 potentiation, luminescence, 4 h | Potency, µM (top dose mostly 38.3 µM), hits mostly activators | 80% of 120 active
Each line names hits and unclear results; the compound was inactive in the other large screens (follow-up assays come after a bar, where shown). Only a selection was taken, and hits are over-represented in it overall. Unless noted, calls come from the whole dose curve; as a rule, active = well fitted curve in the direction sought with a large enough effect; inconclusive = small, poorly fitted or top-dose-only effect, or another doubt; inactive = no such curve, though single readings can be large; an effect the other way counts as inactive or inconclusive.

Cc1cc(C)c(Cn2c3ccccc3c3cnn(CC(=O)NCCCc4ccccc4)c(=O)c32)c(C)c1	none (no result: ERK AVP block, GFP derepression, CRE Fsk mod, HBB splicing)
Cc1c(Cl)cccc1NC(=O)c1cc2sccc2n1Cc1ccc(F)cc1	none (no result: ERK AVP block, GFP derepression, CRE Fsk mod, HBB splicing)
COCc1cc(C)nc(N2CCOCC2)c1C#N	none (no result: GFP derepression)
CCCCCCCCN[C@@H](C)[C@H](O)c1ccc(SC(C)C)cc1	none
CC1=C(C(=O)OCc2ccccc2)C(c2ccccc2)NC(=O)N1CCCCCC(=O)O (configuration not stated)	CRE Fsk mod inconclusive (no result: GFP derepression, IkB signaling)
CCOc1ccc(-c2nc(C#N)c(N3CCCCCC3)o2)cc1	ERK AVP block 20µM, CRE Fsk mod inconclusive
CCOC(=O)c1ccccc1NC(=O)c1cc(S(=O)(=O)N2CCOCC2)ccc1F	ERK AVP block inconclusive, CRE Fsk mod 10µM | CHO tox 24h inactive | CHO via 40h inactive | CRE-luc potent 12.6µM
CCC1CN(C(=O)Nc2ccc(C(=O)O)cc2)c2cc(Cl)ccc2O1 (configuration not stated)	none (no result: ERK AVP block, GFP derepression, CRE Fsk mod, HBB splicing)
O=c1[nH]c(SCc2ccccc2Cl)nc2c1cnn2-c1ccccc1	CRE Fsk mod 0.794µM (no result: ERK AVP block, GFP derepression) | CHO tox 24h inactive | CHO via 40h inactive | CRE-luc potent 6.31µM
O=C(Nc1ccc(-c2cn3ccsc3n2)cc1)c1ccc(F)c(S(=O)(=O)N2CCOCC2)c1	ERK AVP block 12.6µM, IkB signaling inconclusive, CRE Fsk mod 1.58µM | CHO tox 24h inconclusive | CHO via 40h inactive | CRE-luc potent 2.82µM
Cc1ccc(-n2ncc3c(=O)[nH]c(SCC(=O)N4CCOCC4)nc32)cc1	none | CHO tox 24h inactive | CHO via 40h inactive | CRE-luc potent inconclusive
COc1ccc(CCn2c(=N)c(C(=O)N3CCN(C)CC3)cc3c(=O)n4ccccc4nc32)cc1	ERK AVP block inconclusive, CRE Fsk mod 13µM
Nc1c(C(=O)NCCN2CCOCC2)c2nc3ccccc3nc2n1-c1ccc2c(c1)OCO2	ERK AVP block inconclusive
COc1cccc(-c2ccc3ncnc(N(C)C)c3c2)c1	ERK AVP block inconclusive
COc1cc(C(=O)Nc2nc(OC)c(-c3ccccc3)c(OC)n2)cc(OC)c1OC	CRE Fsk mod inconclusive
O=C(Nc1nc(-c2ccccc2)cs1)c1cccs1	ERK AVP block 16µM, IkB signaling inconclusive
CCC(Cn1nnc2ccccc2c1=O)NC(=O)Nc1cc(C)cc(C)c1 (configuration not stated)	none (no result: ERK AVP block, GFP derepression, CRE Fsk mod, HBB splicing)
Cn1cc(C2=C(c3cn(CCCSC(=N)N)c4ccccc34)C(=O)NC2=O)c2ccccc21	ERK AVP block 2µM (no result: GFP derepression, IkB signaling, CRE Fsk mod)
CN(C)c1ccc(NC(=O)CCCc2ccccc2)cc1	ERK AVP block 20µM, CRE Fsk mod inconclusive
COc1ccc(Oc2ncc3nc(-c4cccs4)c(=O)n(C)c3n2)cc1	CRE Fsk mod 2.5µM
c1ccc2nc3c(nc2c1)c1ccccc1n3CCN1CCOCC1	CRE Fsk mod 13µM
O=C(c1cc(S(=O)(=O)N2CCOCC2)ccc1F)N1CCCc2ccccc21	none | CHO tox 24h inactive | CHO via 40h inactive | CRE-luc potent inactive
Cc1nc2nc(Cc3ccccc3)nn2c(C)c1Cl	CRE Fsk mod 10µM
COc1ccc(CCn2c(=N)c(C#N)cc3c(=O)n4ccccc4nc32)cc1	none (no result: ERK AVP block, IkB signaling, CRE Fsk mod, HBB splicing)
O=C(c1ccc(Cl)s1)N1CCN(c2ccccc2)CC1	CRE Fsk mod 13µM (no result: ERK AVP block, GFP derepression)
COc1ccccc1NC(=O)CN1CCC(n2c(C)nc3cc(F)ccc32)CC1	ERK AVP block inconclusive, CRE Fsk mod 2µM
COc1ccccc1NC(=O)c1cc2ccccc2o/c1=N\O	IkB signaling inconclusive (no result: HBB splicing)
O=C(CSc1nc2scc(-c3ccco3)c2c(=O)n1-c1ccccc1)NCC1CCCO1 (configuration not stated)	ERK AVP block inconclusive, IkB signaling 7.9µM, CRE Fsk mod inconclusive
COc1cc2c(cc1OC)-c1cc(NC3CCCCCCC3)nc(=O)n1CC2	ERK AVP block inconclusive, CRE Fsk mod 0.4µM
